Reference: PubChem BioAssay (NCATS)
Records with an inconclusive call do not appear. Active and inactive are the calls of the source. Calls follow the shape of the dose curve; as a rule, active = well fitted cell-killing curve with a large enough effect; inconclusive = small, poorly fitted or top-dose-only effect, or effect the other way; inactive = no such curve, though single readings can be large or run the other way.

How the values were obtained:
[1] = Quantitative High-Throughput drug screen in 47 multiple myeloma cell lines against the NCATS MIPE library collection: FR4_PLB cell viability assay (AID 1918924; also: nearly all actives have a fitted effect of over 35% in size); details: FR4_PLB myeloma cells viability, CellTiter-Glo ATP, 48 h; series mostly up to 45.8 µM
How it was run: (§1)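 Luminescent ATP measurement with CellTiter-Glo gives viability, scaled between DMSO-only wells (100%) and media-only wells (0%). Cells, 500 per well, faced library compounds for 48 hours at 37C.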

[2] = Quantitative High-Throughput drug screen in 47 multiple myeloma cell lines against the NCATS MIPE library collection: Delta47_JCRB cell viability assay (AID 1918925; also: nearly all actives have a fitted effect of over 45% in size); details: Delta47 myeloma viability, CellTiter-Glo ATP, 48 h; series mostly up to 45.8 µM
How it was run: (§2)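 qHTS of the MIPE 4.0 collection: 500 myeloma cells/well, 48 h drug exposure at 37C in 5% CO2, then CellTiter-Glo for 5 min at room temperature before luminescence reading.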

[3] = Quantitative High-Throughput drug screen in 47 multiple myeloma cell lines against the NCATS MIPE library collection: ARP1_JJKsccF8 cell viability assay (AID 1918928; also: nearly all actives have a fitted effect of over 40% in size); details: ARP1 myeloma cells viability, CellTiter-Glo ATP, 48 h; series mostly up to 45.8 µM
How it was run: (§3)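 Myeloma cells at 500 per well in 1536-well format treated with MIPE 4.0 library by pin transfer for 48 h at 37C, 5% CO2. Viability from ATP luminescence (CellTiter-Glo), normalized to DMSO (100%) and media-only (0%) wells.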

[4] = Quantitative High-Throughput drug screen in 47 multiple myeloma cell lines against the NCATS MIPE library collection: Karpas620_DSMZ cell viability assay (AID 1918959); details: Karpas620 myeloma viability, CellTiter-Glo ATP luminescence, 48 h; series mostly up to 45.8 µM; also: nearly all actives have a fitted effect of over 30% in size
How it was run: as §1

[5] = Quantitative High-Throughput drug screen in 47 multiple myeloma cell lines against the NCATS MIPE library collection: KMM1_JCRB cell viability assay (AID 1918960); details: KMM1 myeloma viability, CellTiter-Glo ATP luminescence, 48 h; series mostly up to 45.8 µM; also: nearly all actives have a fitted effect of over 30% in size
How it was run: as §3

[6] = Quantitative High-Throughput drug screen in 47 multiple myeloma cell lines against the NCATS MIPE library collection: Karpas417_ECACC cell viability assay (AID 1918961); details: Karpas417 myeloma viability, CellTiter-Glo ATP luminescence, 48 h; viability (% of DMSO): at 45.8 µM (top of the series)
How it was run: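 Steps: seed 500 cells per well; pin-transfer MIPE 4.0 library; incubate 48 h at 37C, 5% CO2, humidified; add CellTiter-Glo, 5 min room temperature; read luminescence.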

[7] = Quantitative High-Throughput drug screen in 47 multiple myeloma cell lines against the NCATS MIPE library collection: EJM_DSMZ cell viability assay (AID 1918926; also: nearly all actives have a fitted effect of over 30% in size); details: EJM myeloma cell viability, CellTiter-Glo ATP, 48 h; series mostly up to 45.8 µM
How it was run: as §2

[8] = Quantitative High-Throughput drug screen in 47 multiple myeloma cell lines against the NCATS MIPE library collection: ARD_JJKsccE7 cell viability assay (AID 1918929); details: ARD myeloma cell line viability, CellTiter-Glo, 48 h; series mostly up to 45.8 µM
How it was run: as §2

[9] = Quantitative High-Throughput drug screen in 47 multiple myeloma cell lines against the NCATS MIPE library collection: AMO1_DSMZ cell viability assay (AID 1918927; also: nearly all actives have a fitted effect of over 30% in size); details: AMO1 myeloma cells viability, CellTiter-Glo ATP luminescence, 48 h; series mostly up to 45.8 µM
How it was run: as §2

Measured: Potency
Potency is read from the fitted curve at half-maximal effect.

CC(=O)Oc1ccccc1C(=O)Nc1ncc([N+](=O)[O-])s1
active: [1] 19.1 µM | [2] 30.3 µM | [3] 34 µM | [4] 12.1 µM | [5] 8.55 µM | [6] 13.6 µM

Cc1ccc(S(=O)(=O)N[C@@H](Cc2ccccc2)C(=O)CCl)cc1
active: [1] 20.9 µM | [7] 16.6 µM | [3] 20.9 µM | [8] 16.6 µM | [4] 11.8 µM | [5] 13.2 µM | [6] 11.8 µM

COc1cc2ncnc(Nc3cccc(Cl)c3)c2cc1OC
active: [1] 26.4 µM | [7] 0.0418 µM | [9] 23.5 µM | [3] 26.4 µM | [8] 23.5 µM | [5] 20.9 µM

COc1cccc(N(C)C(=S)Oc2ccc3c(c2)CCCC3)n1
inactive: [1] | [7]

CCCc1nc(C)c2c(=O)[nH]c(-c3cc(S(=O)(=O)N4CCN(CC)CC4)ccc3OCC)nn12
active: [1] 8.33 µM | [2] 5.9 µM | [9] 7.43 µM | [3] 5.26 µM | [4] 2.35 µM | [5] 3.72 µM

COc1c(N2CCNC(C)C2)c(F)cc2c(=O)c(C(=O)O)cn(C3CC3)c12 (stereo not given)
not listed: [2] | [5]
inactive: all other assays above

C[C@]12C=CC(=O)C=C1CC[C@@H]1[C@@H]2C(=O)C[C@@]2(C)[C@H]1CC[C@]2(O)C(=O)CO
not listed: [2] | [6] | [8]
inactive: all other assays above

Nc1nc(N)nc(-c2cc(Cl)ccc2Cl)n1
inactive: [1] | [2] | [5] | [6]

CCCCS(=N)(=O)CCC(N)C(=O)O (stereo not given)
inactive: [1] | [2] | [9] | [5]

COc1cc2nc(N3CCCN(C)CC3)nc(NC3CCN(Cc4ccccc4)CC3)c2cc1OC
active: [1] 5.26 µM | [7] 9.35 µM | [3] 8.33 µM | [8] 8.33 µM | [4] 3.72 µM | [5] 7.43 µM | [6] 2.35 µM

O=C(O)C1CCCN(CCC=C(c2ccccc2)c2ccccc2)C1 (stereo not given)
not listed: [2] | [6]
inactive: all other assays above

N=C(N)c1ccc(OCCCCCOc2ccc(C(=N)N)cc2)cc1
inactive: [8]
active: [1] 18.7 µM | [2] 5.26 µM | [5] 5.26 µM

CC(C)OC(=O)C(C(=O)OC(C)C)=C1SC=CS1
inactive: [1] | [2] | [9] | [3] | [4]

CCN(CC)CC#CCOC(=O)C(O)(c1ccccc1)C1CCCCC1 (stereo not given)
inactive: [1] | [7]

CC(C)(C#N)c1cc(Cn2cncn2)cc(C(C)(C)C#N)c1
not listed: [2] | [3] | [6]
inactive: all other assays above

Cc1cc(NS(=O)(=O)c2ccc(N)cc2)no1
not listed: [6] | [7] | [9]
inactive: all other assays above

Nc1nc(=S)c2[nH]cnc2[nH]1
inactive: [8] | [4] | [5] | [6]
active: [1] 1.66 µM | [2] 2.96 µM | [3] 1.32 µM

NC(=O)N1c2ccccc2CC(=O)c2ccccc21
not listed: [3] | [6] | [7]
inactive: all other assays above

CN(CCOc1ccc(CC2SC(=O)NC2=O)cc1)c1ccccn1 (stereo not given)
inactive: [1] | [2] | [5]
active: [4] 0.0019 µM

CN(C)CCc1c[nH]c2ccc(CS(=O)(=O)N3CCCC3)cc12
inactive: [1] | [7] | [9] | [4]

NC(=O)c1cccnc1
not listed: [2] | [3] | [9]
inactive: all other assays above

NNC(=O)c1ccncc1
inactive: [1] | [4] | [5]

CCCc1cc(C(N)=S)ccn1
inactive: [1] | [9] | [3] | [4] | [5]

CCn1cc(C(=O)O)c(=O)c2cc(F)c(N3CCNCC3)cc21
inactive: [1] | [4] | [5] | [6]

CC(C)NCC(O)c1ccc(NS(C)(=O)=O)cc1 (stereo not given)
inactive: [1] | [7] | [5] | [6]

Cc1nnc(NS(=O)(=O)c2ccc(N)cc2)s1
inactive: [1]
active: [4] 1.66 µM | [5] 1.18 µM

CS(=O)(=O)c1ccc([C@@H](O)[C@@H](CO)NC(=O)C(Cl)Cl)cc1
inactive: [1] | [7] | [4]

Nc1ccc(S(=O)(=O)Nc2ccccn2)cc1
inactive: [1] | [3] | [4] | [5] | [6]

CCN(CC)CCn1c(=O)c(Cc2ccc(OC)cc2)nc2ccccc21
not listed: [2] | [7] | [9]
inactive: all other assays above
